# Results reported in PubChem BioAssay AID1159580 (chemical genetic matrix, 2015).
# Where “and” joins values, the source holds several entries; their conditions need not be identical. Identical values can stand only once. The campaign covered roughly 5,500 compounds. About 2,000 (36%) were called active. Roughly 18% stayed inconclusive and do not appear here. The list shows a part of the results. Values without a mark were called inactive. Rule as the data show it: active = normalized growth mostly below about 0.91 (no sharp cut-off); inconclusive = no clear call, values can overlap the other calls; inactive = mostly above about 0.92.
# Test: chemical genetic growth profiling, strain panel (AID 1159580);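 also: tested at 20 µM; growth read once vehicle control cultures reached saturation at 30 °C; 1 = growth at the plate median or of vehicle wells; lower values mean less growth of the strain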
# Details: S. cerevisiae deletion strains, growth OD
smiles,measurement,setting,value
COc1cc(NC(C)CCCN)c2ncccc2c1 (configuration not stated),normalized growth,"locus YAL013W, strain DEP1, hits give low values",1
same,normalized growth,"locus YAL021C, strain ccr4, hits give low values",0.972
same,normalized growth,"locus YAL026C, strain drs2, hits give low values",1.02
same,normalized growth,"locus YAL030W, strain snc1, hits give low values",0.999
same,normalized growth,"locus YBL061C, strain skt5, hits give low values",1
same,normalized growth,"locus YBR009C, strain hhf1, hits give low values",1.07
same,normalized growth,"locus YBR021W, strain FUR4, hits give low values",0.988
same,normalized growth,"locus YBR023C, strain chs3, hits give low values",1.02
same,normalized growth,"locus YBR171W, strain sec66, hits give low values",1.01
same,normalized growth,"locus YBR229C, strain ROT2, hits give low values",1
same,normalized growth,"locus YBR231C, strain swc5, hits give low values",0.984
same,normalized growth,"locus YBR279W, strain paf1, hits give low values",1.01
same,normalized growth,"locus YCL011C, strain gbp2, hits give low values",1.01
same,normalized growth,"locus YCL016C, strain dcc1, hits give low values",1.02
same,normalized growth,"locus YCL029C, strain bik1, hits give low values",1.02
same,normalized growth,"locus YCL061C, strain MRC1, hits give low values",1
same,normalized growth,"locus YCL069W, strain vba3, hits give low values",1.01
same,normalized growth,"locus YCR088W, strain abp1, hits give low values",1
same,normalized growth,"locus YDL005C, strain med2, hits give low values",1
same,normalized growth,"locus YDL035C, strain GPR1, hits give low values",1
same,normalized growth,"locus YDL040C, strain nat1, hits give low values",1
same,normalized growth,"locus YDL074C, strain BRE1, hits give low values",1.01
same,normalized growth,"locus YDL101C, strain DUN1, hits give low values",1.02
same,normalized growth,"locus YDL134C, strain PPH21, hits give low values",1.01
same,normalized growth,"locus YDL185W, strain tfp1, hits give low values",1.01
same,normalized growth,"locus YDL192W, strain arf1, hits give low values",1.01
same,normalized growth,"locus YDR001C, strain nth1, hits give low values",1.01
same,normalized growth,"locus YDR069C, strain doa4, hits give low values",0.977
same,normalized growth,"locus YDR101C, strain arx1, hits give low values",1
same,normalized growth,"locus YDR137W, strain rgp1, hits give low values",1.03
same,normalized growth,"locus YDR150W, strain NUM1, hits give low values",1.01
same,normalized growth,"locus YDR159W, strain sac3, hits give low values",0.993
same,normalized growth,"locus YDR162C, strain NBP2, hits give low values",1.01
same,normalized growth,"locus YDR195W, strain ref2",0.99
same,normalized growth,"locus YDR297W, strain sur2, hits give low values",1
same,normalized growth,"locus YDR318W, strain mcm21, hits give low values",1
same,normalized growth,"locus YDR334W, strain swr1, hits give low values",1.01
same,normalized growth,"locus YDR335W, strain msn5, hits give low values",1
same,normalized growth,"locus YDR388W, hits give low values",1.02
same,normalized growth,"locus YDR392W, strain spt3, hits give low values",0.875
same,normalized growth,"locus YDR502C, strain sam2, hits give low values",1
same,normalized growth,"locus YEL003W, strain gim4, hits give low values",1.01
same,normalized growth,"locus YEL037C, strain rad23, hits give low values",1.02
same,normalized growth,"locus YEL061C, strain CIN8 (second series), hits give low values",1
same,normalized growth,"locus YEL061C, strain CIN8, hits give low values",1
same,normalized growth,"locus YER015W, strain faa2, hits give low values",0.989
same,normalized growth,"locus YER016W, strain bim1, hits give low values",0.995
same,normalized growth,"locus YER110C, hits give low values",1.01
same,normalized growth,"locus YER111C, strain swi4, hits give low values",1.01
same,normalized growth,"locus YER155C, strain BEM2 (second series), hits give low values",0.859 (active)
same,normalized growth,"locus YER155C, strain BEM2, hits give low values",0.999
same,normalized growth,"locus YER167W, strain BCK2, hits give low values",1.01
same,normalized growth,"locus YFR010W, strain ubp6, hits give low values",1.01
same,normalized growth,"locus YGL078C, strain dbp3, hits give low values",1.01
same,normalized growth,"locus YGL086W, strain mad1, hits give low values",0.981
same,normalized growth,"locus YGL167C, strain pmr1, hits give low values",1.01
same,normalized growth,"locus YGL173C, strain kem1, hits give low values",1.02
same,normalized growth,"locus YGL227W, strain vid30, hits give low values",0.999
same,normalized growth,"locus YGL240W, strain doc1, hits give low values",0.985
same,normalized growth,"locus YGL248W, strain PDE1, hits give low values",1.01
same,normalized growth,"locus YGL253W, strain hxk2, hits give low values",1.03
same,normalized growth,"locus YGR078C, strain PAC10, hits give low values",1.02
same,normalized growth,"locus YGR135W, strain pre9, hits give low values",0.991
same,normalized growth,"locus YGR229C, strain SMI1, hits give low values",1.01
same,normalized growth,"locus YGR252W, strain gcn5, hits give low values",0.961
same,normalized growth,"locus YHR013C, strain ard1, hits give low values",1
same,normalized growth,"locus YHR027C, strain rpn1, hits give low values",1.03
same,normalized growth,"locus YHR030C, strain SLT2, hits give low values",1.01 and 1.05
same,normalized growth,"locus YHR079C, strain IRE1 (second series), hits give low values",1.01
same,normalized growth,"locus YHR079C, strain IRE1, hits give low values",1.05
same,normalized growth,"locus YHR094C, strain hxt1, hits give low values",1.01
same,normalized growth,"locus YHR129C, strain ARP1, hits give low values",1
same,normalized growth,"locus YHR142W, strain chs7, hits give low values",1.05
same,normalized growth,"locus YHR200W, strain rpn10, hits give low values",1
same,normalized growth,"locus YIL066C, strain RNR3, hits give low values",1.01
same,normalized growth,"locus YIL073C, strain SPO22, hits give low values",1.1
same,normalized growth,"locus YIL125W, strain kgd1, hits give low values",1.01
same,normalized growth,"locus YIR030C, strain dcg1, hits give low values",1.01
same,normalized growth,"locus YJL092W, strain hpr5, hits give low values",0.995
same,normalized growth,"locus YJL095W, strain BCK1 (second series), hits give low values",1.02
same,normalized growth,"locus YJL095W, strain BCK1, hits give low values",1 and 1.03
same,normalized growth,"locus YJL115W, strain asf1, hits give low values",1.01
same,normalized growth,"locus YJL129C, strain trk1, hits give low values",1.04
same,normalized growth,"locus YJL134W, strain LCB3, hits give low values",1
same,normalized growth,"locus YJL154C, strain vps35, hits give low values",1
same,normalized growth,"locus YJL164C, strain tpk1, hits give low values",1.04
same,normalized growth,"locus YJL166W, strain qcr8, hits give low values",0.964
same,normalized growth,"locus YJL168C, strain set2, hits give low values",1.01
same,normalized growth,"locus YJL187C, strain SWE1 (second series), hits give low values",1.02
same,normalized growth,"locus YJL187C, strain SWE1, hits give low values",0.998
same,normalized growth,"locus YJR043C, strain POL32, hits give low values",0.995
same,normalized growth,"locus YJR066W, strain TOR1, hits give low values",0.977
